Assay results published in PubChem BioAssay (NCI).
About 79,000 compounds went through this panel and 15% of them were active in at least one assay; those are over-represented in the sample as a whole. Activity calls are given as the source filed them. Rule as the data show it: active = growth inhibition above about 70%; inactive = the rest.

What was measured:
[1] = NCI Yeast Anticancer Drug Screen. Data for the rad52 strain (AID 147);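 also: 0% = growth of vehicle-treated control cultures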; settings: S. cerevisiae rad52 mutant growth inhibition, stronger effect = higher value
Summary of the method: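 Read-out: growth inhibition versus vehicle-treated controls. Cells were a DNA repair-deficient yeast strain treated with compounds.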

[2] = NCI Yeast Anticancer Drug Screen. Data for the wt1 strain (AID 149);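 also: 0% = growth of vehicle-treated wt1 cultures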; settings: S. cerevisiae wt1 strain (SPY 50644) growth inhibition, stronger effect = higher value
Summary of the method: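 Each compound is tested on wt1 yeast and the loss of growth versus vehicle gives the inhibition value.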

[3] = NCI Yeast Anticancer Drug Screen. Data for the rad50EPP+ strain (AID 151);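 also: 0% = growth of vehicle-treated control cultures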; settings: S. cerevisiae rad50 mutant strain, stronger effect = higher value
Summary of the method: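 Growth inhibition read against vehicle controls in rad50EPP+ yeast, a strain altered in DNA damage repair, after compound exposure.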

[4] = NCI Yeast Anticancer Drug Screen. Data for the mgt1 strain (AID 153); settings: S. cerevisiae mgt1 mutant growth inhibition, stronger effect = higher value
Summary of the method: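 mgt1 yeast grown with test compound; read-out is growth inhibition versus vehicle-treated cultures.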

[5] = NCI Yeast Anticancer Drug Screen. Data for the rad50 strain (AID 155);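 also: 0% = growth of vehicle-only cultures of the same strain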; settings: S. cerevisiae rad50 strain growth inhibition, stronger effect = higher value
Summary of the method: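 Vehicle-treated cultures provide the reference for the growth inhibition reported for compound-exposed, repair-deficient yeast.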

[6] = NCI Yeast Anticancer Drug Screen. Data for the mec2-1 strain (AID 157); settings: S. cerevisiae mec2-1 strain, stronger effect = higher value
Summary of the method: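 Yeast mec2-1 mutant treated with compound. Readout: growth inhibition vs vehicle controls.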

[7] = NCI Yeast Anticancer Drug Screen. Data for the rad14 strain (AID 159);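 also: 0% = growth of vehicle-treated control cultures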; settings: S. cerevisiae rad14 strain growth inhibition, stronger effect = higher value
Summary of the method: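 Inhibition of growth is reported for a repair-deficient yeast mutant following compound treatment, calculated relative to cultures that received vehicle.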

[8] = NCI Yeast Anticancer Drug Screen. Data for the sgs1 mgt1 strain (AID 161);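 also: 0% = growth of cultures given vehicle only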; settings: S. cerevisiae sgs1 mgt1 strain, stronger effect = higher value
Summary of the method: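 Read-out: growth inhibition vs vehicle controls. Cells: mutant yeast strain deficient in DNA damage repair.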

[9] = NCI Yeast Anticancer Drug Screen. Data for the CLN2oe strain (AID 163);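 also: 0% = growth of vehicle-only control cultures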; settings: S. cerevisiae CLN2oe strain, stronger effect = higher value
Summary of the method: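 Read-out: yeast growth inhibition, expressed relative to vehicle-only controls. The strain bears an engineered cell-cycle alteration.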

[10] = NCI Yeast Anticancer Drug Screen. Data for the cln2 rad14 strain (AID 165);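 also: 0% = growth equal to vehicle treated cultures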; settings: S. cerevisiae cln2 rad14 strain, stronger effect = higher value
Summary of the method: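 cln2 rad14 yeast strain; compound exposure; growth inhibition read vs vehicle controls.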

[11] = NCI Yeast Anticancer Drug Screen. Data for the bub3 strain (AID 167); settings: S. cerevisiae bub3 mutant strain, stronger effect = higher value
Summary of the method: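 Mutant yeast screening strain plus compound; vehicle-treated cultures serve as the 0% inhibition reference.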

[12] = NCI Yeast Anticancer Drug Screen. Data for the wt2 strain (AID 169); settings: S. cerevisiae wt2 strain growth inhibition, stronger effect = higher value
Summary of the method: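 Read-out: growth inhibition versus vehicle-treated control cultures after compound exposure of the yeast strain.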

[13] = NCI Yeast Anticancer Drug Screen. Data for the mlh1 strain (AID 171);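 also: 0% = growth of vehicle-treated control cultures of the same strain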; settings: S. cerevisiae mlh1 strain growth inhibition, stronger effect = higher value
Summary of the method: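 Read-out: growth inhibition versus vehicle controls. Strain: engineered yeast with a defined DNA repair or cell cycle defect, compound-treated.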

[14] = NCI Yeast Anticancer Drug Screen. Data for the mlh1 rad18 strain (AID 175); settings: S. cerevisiae mlh1 rad18 strain growth inhibition, stronger effect = higher value
Summary of the method: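 Yeast w/ defined DNA-repair lesions; compound exposure; growth vs vehicle controls → % inhibition.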

[15] = NCI Yeast Anticancer Drug Screen. Data for the rad18 strain (AID 177); settings: S. cerevisiae rad18 mutant growth inhibition, stronger effect = higher value
Summary of the method: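 Readout: growth inhibition vs vehicle controls. Cells: genetically altered yeast strain, DNA repair defect.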

[16] = at 5.0 µM (retest, dose inferred, filed as 0.5)
[17] = at 50.0 µM (retest, dose inferred, filed as 5.0)

Measured: growth inhibition

CC1=CC(C)(C)SC(SSSC2=NC(C)=CC(C)(C)S2)=N1
inactive: [1]; at 1.2 µM -3% | [1]; at 3.7 µM -3% | [1]; at 11.0 µM 0% | [1]; at 33.0 µM 7% | [2]; at 1.2 µM -3% | [2]; at 3.7 µM -2% | [2]; at 11.0 µM 0% | [2]; at 33.0 µM 7% | [2]; at 100.0 µM 39% | [3]; at 1.2 µM -1% | [3]; at 3.7 µM -1% | [3]; at 11.0 µM 0% | [3]; at 33.0 µM 2% | [3]; at 100.0 µM 31% | [4]; at 1.2 µM -8% | [4]; at 3.7 µM 1% | [4]; at 11.0 µM 3% | [4]; at 33.0 µM 7% | [5]; at 1.2 µM -17% | [5]; at 3.7 µM -4% | [5]; [16] -6% | [5]; at 11.0 µM -4% | [5]; at 33.0 µM 1% | [5]; [17] 48% | [5]; at 50.0 µM 15.6% | [5]; at 100.0 µM 65% | [6]; at 1.2 µM -2% | [6]; at 3.7 µM -4% | [6]; [16] 0% | [6]; at 11.0 µM 0% | [6]; at 33.0 µM 8% | [6]; [17] 15% | [6]; at 50.0 µM 10.7% | [6]; at 100.0 µM 42% | [7]; at 1.2 µM -6% | [7]; at 3.7 µM -5% | [7]; at 11.0 µM -3% | [7]; at 33.0 µM 8% | [8]; [16] -10% | [8]; [17] 61% | [8]; at 50.0 µM 39.2% | [9]; at 1.2 µM -10% | [9]; at 3.7 µM -17% | [9]; at 11.0 µM -14% | [9]; at 33.0 µM -13% | [9]; at 100.0 µM 13% | [10]; [16] -9% | [10]; [17] 6% | [10]; at 50.0 µM 2.9% | [11]; at 1.2 µM -2% | [11]; at 3.7 µM -2% | [11]; [16] -1% | [11]; at 11.0 µM 1% | [11]; at 33.0 µM 1% | [11]; [17] 24% | [11]; at 50.0 µM -3.25% | [11]; at 100.0 µM 56% | [12]; at 1.2 µM -5% | [12]; at 3.7 µM -6% | [12]; at 11.0 µM -4% | [12]; at 33.0 µM 4% | [13]; at 1.2 µM -5% | [13]; at 3.7 µM -4% | [13]; at 11.0 µM 0% | [13]; at 33.0 µM 11% | [14]; [16] -4% | [14]; [17] 42% | [14]; at 50.0 µM 29.8%
active: [1]; at 100.0 µM 78% | [4]; at 100.0 µM 89% | [7]; at 100.0 µM 90% | [12]; at 100.0 µM 85% | [13]; at 100.0 µM 88%

O=[N+]([O-])c1ccc(C(c2c[nH]c3ccccc23)c2c[nH]c3ccccc23)cc1
active: [1]; at 1.2 µM 82% | [1]; at 3.7 µM 97% | [1]; at 11.0 µM 95% | [1]; at 33.0 µM 90% | [1]; at 100.0 µM 82% | [2]; at 3.7 µM 97% | [2]; at 11.0 µM 96% | [2]; at 33.0 µM 92% | [2]; at 100.0 µM 89% | [4]; at 3.7 µM 99% | [4]; at 11.0 µM 97% | [4]; at 33.0 µM 94% | [4]; at 100.0 µM 87% | [5]; at 1.2 µM 84% | [5]; at 3.7 µM 85% | [5]; [16] 79% | [5]; at 11.0 µM 94% | [5]; at 33.0 µM 89% | [5]; [17] 89% | [5]; at 50.0 µM 93.2% | [5]; at 100.0 µM 79% | [6]; at 3.7 µM 99% | [6]; at 11.0 µM 97% | [6]; at 33.0 µM 94% | [6]; [17] 95% | [6]; at 50.0 µM 93.8% | [6]; at 100.0 µM 88% | [7]; at 3.7 µM 98% | [7]; at 11.0 µM 97% | [7]; at 33.0 µM 93% | [7]; at 100.0 µM 84% | [8]; [16] 82% | [8]; [17] 95% | [8]; at 50.0 µM 92.9% | [9]; at 3.7 µM 98% | [9]; at 11.0 µM 96% | [9]; at 33.0 µM 92% | [9]; at 100.0 µM 86% | [10]; [17] 93% | [10]; at 50.0 µM 88.1% | [11]; at 3.7 µM 98% | [11]; at 11.0 µM 96% | [11]; at 33.0 µM 93% | [11]; [17] 96% | [11]; at 50.0 µM 94.3% | [11]; at 100.0 µM 86% | [12]; at 3.7 µM 98% | [12]; at 11.0 µM 97% | [12]; at 33.0 µM 94% | [12]; at 100.0 µM 88% | [13]; at 3.7 µM 98% | [13]; at 11.0 µM 97% | [13]; at 33.0 µM 94% | [13]; at 100.0 µM 90% | [14]; [16] 93% | [14]; [17] 92% | [14]; at 50.0 µM 93% | [15]; at 3.7 µM 98% | [15]; at 11.0 µM 96% | [15]; at 33.0 µM 92% | [15]; at 100.0 µM 86%
inactive: [2]; at 1.2 µM 12% | [3]; at 1.2 µM 10% | [3]; at 3.7 µM 9% | [3]; at 11.0 µM 3% | [3]; at 33.0 µM 2% | [3]; at 100.0 µM -14% | [4]; at 1.2 µM 18% | [6]; at 1.2 µM 22% | [6]; [16] 10% | [7]; at 1.2 µM 25% | [9]; at 1.2 µM 40% | [10]; [16] 14% | [11]; at 1.2 µM 24% | [11]; [16] 45% | [12]; at 1.2 µM 9% | [13]; at 1.2 µM 33% | [15]; at 1.2 µM 66%

COc1ccc(C(=O)/C=C\c2ccc(Cl)c(Cl)c2)cc1
inactive: [1]; at 1.2 µM 16% | [1]; at 3.7 µM 15% | [1]; at 11.0 µM 19% | [1]; at 33.0 µM 34% | [1]; at 100.0 µM 56% | [2]; at 1.2 µM 26% | [2]; at 3.7 µM 26% | [2]; at 11.0 µM 29% | [2]; at 33.0 µM 43% | [3]; at 1.2 µM 12% | [3]; at 3.7 µM 10% | [3]; at 11.0 µM 16% | [3]; at 33.0 µM 31% | [3]; at 100.0 µM 24% | [4]; at 1.2 µM 7% | [4]; at 3.7 µM -38% | [4]; at 11.0 µM -4% | [4]; at 33.0 µM 25% | [5]; at 1.2 µM 4% | [5]; at 3.7 µM 7% | [5]; [16] 53% | [5]; at 11.0 µM 6% | [5]; at 33.0 µM 34% | [5]; [17] 68% | [5]; at 50.0 µM 69.5% | [6]; at 1.2 µM -7% | [6]; at 3.7 µM 0%
active: [2]; at 100.0 µM 81% | [4]; at 100.0 µM 70% | [5]; at 100.0 µM 71%
